# Sfp PPTase inh = qHTS Assay for Inhibitors of Bacillus subtilis Sfp phosphopantetheinyl transferase (PPTase); 4'-phosphopantetheinyl transferase ffp (Bacillus subtilis), Q9F4F7; Potency, µM, without a hit: largest response in the series, negative = inhibition, actives largely listed as inhibitors; Biochemical Sfp PPTase activity, qHTS; 3.5% of 310,000 active;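 note: the enzyme is Sfp with the accession as filed and its product quenches rhodamine fluorescence; potency is the fitted concentration of half-maximal effect; 0% = enzyme reaction without inhibitor and -100% = no enzyme wells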
#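 After 15 min at room temperature with compound, 15 nM Sfp received 5 uM rhodamine-CoA plus 12.5 uM BHQ-2-ybbR (50 mM Hepes pH 7.6, 10 mM MgCl2). Rate came from the fluorescence difference over 30 min, ex 525/em 598 nm.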
# G9a block = qHTS Assay for Inhibitors of Histone Lysine Methyltransferase G9a; Potency, µM (highest dose often 102 µM), for inactives: at the top dose activity, negative = inhibition, hits mostly inhibitors; 8.8% of 350,000 active; AID 504332, 2011; Histone-lysine N-methyltransferase EHMT2 (Homo sapiens), Q96KQ7; G9a H3K9 monomethylation, AlphaScreen, 2 h; note: potency is the fitted concentration of half-maximal effect; nearly all actives have a fitted effect of over 75% in size
# Target sequence (Q96KQ7 913-1193 limits assumed): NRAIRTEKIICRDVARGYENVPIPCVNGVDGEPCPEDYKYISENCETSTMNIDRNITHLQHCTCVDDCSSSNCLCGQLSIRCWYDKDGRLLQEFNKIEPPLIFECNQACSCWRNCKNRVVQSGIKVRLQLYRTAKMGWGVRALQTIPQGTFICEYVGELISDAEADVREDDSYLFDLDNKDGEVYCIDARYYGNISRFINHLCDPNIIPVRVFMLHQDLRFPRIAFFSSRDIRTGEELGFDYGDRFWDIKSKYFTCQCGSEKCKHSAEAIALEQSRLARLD
#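 Using a bead-based AlphaScreen, monomethylated H3K9 product from 2 h room-temperature reactions (G9a 20 nM, peptide 500 nM, SAM 20 uM) was detected with 0.5 ug/mL rabbit anti-H3K9me1 antibody.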
# PLK1 PBD inh = qHTS for Inhibitors of PLK1-PDB (polo-like kinase 1 - polo-box domain): Primary Screen | Plk1 PBD binding of FITC phosphopeptide, fluorescence polarization | Potency, µM, for inactives: max response, negative = inhibition, most hits filed as inhibitors | Serine/threonine-protein kinase PLK1 (Homo sapiens), P53350 | 2.8% of 360,000 active; note: potency is the fitted concentration of half-maximal effect; series mostly up to about 57 µM; nearly all actives have a fitted effect of over 65% in size
# CCT modulator = High-Throughput Screening for Modulators of Cytosolic Chaperonin Activity | activity change, % (no concentration beside the values), hits read low | 0.3% of 360,000 active | purified chaperonin ATPase assay, HTRF ADP detection, 30 min | AID 651819, 2012; in the data active = activity change below about -30%
#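 ATPase activity: ADP formed was measured by HTRF Transcreener (665/615 nm ratio) after 30 min at 37 deg C with 10 uM ATP. Compounds screened at one 76 uM concentration against 40 or 20 nM TRiC in Tris pH 7.4/KCl/MgCl2/DTT buffer.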
# VDR inh = Inhibitors of the vitamin D receptor (VDR): qHTS; 0.93% of 400,000 active; AID 504847, 2011; Potency, µM, without a hit: max response, negative = inhibition, hits mostly inhibitors; VDR-SRC2-3 peptide fluorescence polarization, 2 h; note: potency is the fitted concentration of half-maximal effect
# Target sequence (P11473 whole entry, looked up): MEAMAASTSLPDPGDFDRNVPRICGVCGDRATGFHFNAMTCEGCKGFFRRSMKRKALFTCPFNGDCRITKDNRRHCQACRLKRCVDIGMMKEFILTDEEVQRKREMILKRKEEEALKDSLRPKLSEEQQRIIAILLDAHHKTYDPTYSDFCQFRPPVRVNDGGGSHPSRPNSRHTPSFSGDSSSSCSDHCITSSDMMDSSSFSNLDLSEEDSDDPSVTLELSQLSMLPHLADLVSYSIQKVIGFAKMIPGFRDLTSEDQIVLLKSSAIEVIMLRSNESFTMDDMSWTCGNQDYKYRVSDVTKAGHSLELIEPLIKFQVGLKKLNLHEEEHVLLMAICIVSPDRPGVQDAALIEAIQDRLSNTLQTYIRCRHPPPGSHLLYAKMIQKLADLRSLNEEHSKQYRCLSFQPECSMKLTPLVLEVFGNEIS
#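 Inhibition of the VDR/SRC2-3 peptide interaction is quantified by fluorescence polarization. Compounds (23 nl, pintool) incubate with the reagents for 2 hours at ambient room temperature.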
# MmCpn inh = Inhibitors of TCP-1 ring complex (TRiC) of Methanococcus maripaludis (MmCpn): qHTS; Chaperonin Mm-Cpn (Methanococcus maripaludis); purified Mm-Cpn ATPase, ADP Transcreener TR-FRET; Potency, µM (highest dose often 76.9 µM), for inactives: top-dose activity, negative = inhibition, most hits filed as inhibitors; 0.031% of 330,000 active; AID 504842, 2011; note: potency is the fitted concentration of half-maximal effect; nearly all actives have a fitted effect of over 80% in size
#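 TR-FRET (320 nm excitation; 590 and 665 nm emission) reports ADP made from 10 uM ATP by 25 nM enzyme; compounds were preincubated 10 min, reaction run 30 min, both at 37°C.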
# Active calls of the source: *; ? = inconclusive; . = no result shown; ! = not active in a repeat; [ ] = dose if it differs, or a comment. In the library only some 10% were active in any assay of this set; here they are far more common. Unless noted, calls come from the whole dose curve; as a rule, active = well fitted curve in the direction sought with a large enough effect; inconclusive = small, poorly fitted or top-dose-only effect, or another doubt; inactive = no such curve, though single readings can be large; an effect the other way counts as inactive or inconclusive. Unless noted, % is set by controls: 0 for no effect and ±100 for the full control effect.
SMILES,Sfp PPTase inh,G9a block,PLK1 PBD inh,CCT modulator,VDR inh,MmCpn inh
COc1ccccc1NS(=O)(=O)c1ccc(C(N)=O)cc1,0%,.,24µM*,-4,-5%,-2%
O=C(Cc1ccc(Cl)cc1)Nc1ccc(N2CCCC2)cc1,19%,?,3%,-7,22%,0%
O=S1(=O)c2ccc(Br)cc2OC(COCc2ccccc2)CN1Cc1ccccc1 (stereo not drawn),.,.,24µM*,-1,?,-1%
Nc1nc(O)c2ncn([C@H]3CC[C@@H](CO)O3)c2n1,23%,.,.,.,13%,.
Cc1ccc(C)c(S(=O)(=O)n2nc(C)c(S(=O)(=O)N3CCCCCC3)c2C)c1,.,-6%[59 µM],.,.,-3%,.
O=C(O)c1cc(S(=O)(=O)Nc2ccc(N3CCCCC3)cc2)ccc1Cl,6%,-18%[59 µM],-12%,-1,-6%,0%
Cc1ccc(C)c(NC(=O)c2cnc3n(c2=O)CCS3)c1,-3%,56µM*,-14%,2,-13%,-6%
O=C(CSc1nc2c([nH]c3ccccc32)c(=O)n1-c1ccccc1)Nc1cccc(C(F)(F)F)c1,.,10%[59 µM],.,.,-1%,.
COc1ccc(-c2[nH]ncc2/C=N\NS(=O)(=O)c2ccc(Cl)cc2)cc1,14%,11%[12.7 µM],-10%,-3,6%,0%
CCc1ccc(NC(=O)Cn2ncc3c4ccccc4n(C)c3c2=O)cc1,14%,-4%,24µM*,-2,?,-1%
CCCCOc1ccc(C(=O)N(Cc2ccc(C(C)C)cc2)C2CCS(=O)(=O)C2)cc1 (stereo not drawn),.,3%[59 µM],.,.,9%,.
CCCn1nc(NC(=O)c2ccco2)c2cc3ccc(C)cc3nc21,-10%,17%[2.33 µM],-16%,-5,7%,-2%
COC(=O)/C(C#N)=C/c1c(N2CCN(c3ccccc3)CC2)nc2ccccn2c1=O,-3%,79µM*,-2%,-1,-7%,0%
CCNc1ncc2nc(-c3ccccc3)c(=O)n(CCC#N)c2n1,24%,7%[0.501 µM],.,.,-2%,.
CCc1cccc(NC(=O)c2cc3c(=O)n(Cc4ccc(OC)cc4)ccc3nc2C)c1,.,-21%[59 µM],.,.,7%,.
CC(=O)c1ccc(NC(=O)Cn2c(-n3nc(C)cc3C)nc(C)c(C)c2=O)cc1,.,4µM*,.,.,9%,.
Cn1c(-c2nonc2N)nc2ccccc21,3%,40µM*,1%,-6,2%,1%
CCOc1cccc(-c2c(C(=O)N/N=C/c3ccoc3)nnn2-c2nonc2N)c1,13%,54%,30µM*,-4,?,-2%
CC(C)OCCCNC(=O)c1cn(C)c2ccc(S(=O)(=O)N3CCCCCC3)cc2c1=O,.,37%[59 µM],.,.,2%,.
c1ccc2c3c([nH]c2c1)C(C1CCCCC1)N(Cc1ncc[nH]1)CC3 (stereo not drawn),-1%,45µM*,-8%,-4,-5%,3%
COc1ccc(N2C(=O)C(Cl)=C(N3CCOCC3)C2=O)cc1,2%,.,0%,0,28µM*,3%
CSc1ccccc1NC(=S)N/N=C/c1cccn1Cc1ccc(F)cc1,37%,32µM*,0%,1,14%,-1%
CC1(C)CC(=O)C(=CN2CCN(C(=O)c3ccco3)CC2)C(=O)C1,-25%,?,-27%,-1,-9%,2%
O=C(Nc1ccc(C2=NCCN2)cc1)c1ccc(Cl)c(C(=O)Nc2ccc(C3=NCCN3)cc2)c1,3%,18µM*,.,.,.,-17%
O=C(CNC(=O)c1sc2ccccc2c1Cl)OCc1ccccc1,-4%,76%,3%,0,7%,-9%
SMILES,Sfp PPTase inh,G9a block,PLK1 PBD inh,CCT modulator,VDR inh,MmCpn inh
Cc1ccccc1C(=O)NNC(=O)Nc1ccccc1,16%,6%,.,.,.,2%
COc1cc(/C=C2/C(=O)NN(c3cccc(C)c3)C2=O)cc([N+](=O)[O-])c1O,12%,35µM*,?,0,-27%,-6%
Cc1ccc(C2(C)NC(=O)N(CC(=O)Nc3ccc(Cl)c(S(=O)(=O)N4CCCCC4)c3)C2=O)cc1 (stereo not drawn),.,40µM*,10%,-4,-16%,-1%
NCCC1CCCC(CCN)N1 (stereo not drawn),.,8.9µM*!,-1%,-1,-14%,-1%
O=C(CSc1nc2ccccc2s1)NNC(=S)Nc1ccc(Br)cc1,14%,?,?,-1,?,-2%
Cc1ccc(NC(=O)Nn2cnnc2)c(C)c1,5%,-11%,-11%,0,-10%,-4%
N[C@@H](CCCC(=O)O)C(=O)O,.,?,.,.,1%,.
CCCn1c(C)nc2cc(Cl)c(N3CCN(c4nc(-c5ccc(C)cc5)cs4)CC3)cc21,-8%,.,-24%,1,-8%,-5%
CCCCOC(=O)CNc1n[nH]c(=S)[nH]c1=O,56µM*,-3%[12.7 µM],-2%,-4,-8%,?
O=C(O)CN1C(=O)SC(Nc2ccccc2C(=O)O)C1=O (stereo not drawn),?,40µM*,-16%,-2,-8%,-3%
Cc1c(Cl)cccc1NC(=O)C(=O)NCCc1csc(-c2ccc(C(F)(F)F)cc2)n1,.,8%[59 µM],.,.,8%,.
COc1ccc(S(=O)(=O)N2CCC(C(=O)NC3CCCC3)CC2)cc1OC,24%,?,-2%,-2,-12%,1%
Cn1nc(C(=O)N2CCN(c3ccc(F)cc3)CC2)c2c1-c1ccccc1SC2,.,-60%[59 µM],.,.,-8%,.
C(=C\c1ccccc1)/CN1CCN(C(c2ccccc2)c2ccccc2)CC1,9%,-45%,-3%,-1,-2%,?
COc1ccc(OCC(=O)Nc2cc(OC)ccc2N2CCCCC2)cc1,-13%,21%,?,0,-25%,0%
Cc1ccc(NC(=O)CN2C(=O)NC3(CCCCCCC3)C2=O)cc1C,.,1.3µM*,3%,-6,?,3%
CCc1nnc(NC(=O)Cc2c[nH]c3ccccc23)s1,8%,45µM*,4%,-1,8%,1%
CCN1C/C(=C/c2ccc(OC)c(O)c2)C(=O)/C(=C/c2ccc(OC)c(O)c2)C1,-6%,?,3%,0,-30%,-9%
CCc1nnc(NC(=O)c2c(O)c3cccc4c3n(c2=O)CC4)s1,14%,-38%[12.7 µM],.,.,.,0%
CC(C)(C)C(=O)NNC(=O)c1cnccn1,79µM*,-125%[59 µM],-11%,1,-6%,0%
